PubChem BioAssay AID504444 (National Center for Advancing Translational Sciences (NCATS), 2011)
The whole screen tested about 360,000 compounds, of which about 7,500 (2.1%) were called active. Entries that show only a call come without a potency. Another 20% or so got no clear call; they are omitted. Calls follow the shape of the dose curve; as a rule, active = well fitted inhibition curve with a large enough effect; inconclusive = small, poorly fitted or top-dose-only effect, or effect the other way; inactive = flat fitted curve, though single readings scatter. The full list was thinned out, with actives kept by preference.
Potency is read from the fitted curve at half-maximal effect.

Assay: Nrf2 qHTS screen for inhibitors; also: nearly all actives have a fitted effect of over 60% in size
Details: A549 ARE-Fluc reporter, luciferase luminescence, 18-24 h; series mostly up to 46 µM
How it was run: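 Two sequential reads on A549 ARE_Fluc cells exposed to compound for 18-24 h: a CellTiter-Fluor fluorescence read for viability, then a luciferase luminescence read for Nrf2/ARE activity.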
In the case of `O=C1OC(Oc2ccc(Br)cc2)(c2ccccc2)c2ccccc21` (stereo not given), the Potency is reported as “inactive”.
In the case of `CCCOC(=O)c1cc2ccccc2oc1=O`, the Potency is reported as “inactive”.
With `O=C(Oc1cccc(C(=S)N2CCOCC2)c1)c1cccc(Cl)c1` the Potency was “inactive”.
With `CCCOC(=O)c1[nH]c2c(c1C)C(=O)CC(c1cc(OC)c(OC)c(OC)c1)C2` (stereo not given) the Potency was 16.4 µM (active).
In the case of `Cc1nn(Cc2ccc(F)cc2)c(C)c1NC(=O)c1cccnc1Cl`, the Potency is reported as “inactive”.
In the case of `CCCS(=O)(=O)N1CCCC(C(=O)N2CCN(c3ccccc3)CC2)C1` (stereo not given), the Potency is reported as “inactive”.
In the case of `CCOC(=O)N1CCN(C(=O)c2ccc(S(=O)(=O)Nc3cccc(C(F)(F)F)c3)cc2)CC1`, the Potency is reported as 18.4 µM (active).
For `CCOC(=O)c1cnc(-n2nc(C)cc2C)nc1NNc1cc(C)nc(-c2ccccc2)n1`, the Potency was 4.11 µM (active).
With `Cc1cccc(NC(=S)N2CCC(C(=O)c3ccc(F)cc3)CC2)c1` the Potency was “inactive”.
In the case of `Cc1nn(-c2ccccc2)c(C)c1NC(=O)COc1ccc(Cl)cc1Cl`, the Potency is reported as 16.4 µM (active).
With `COc1ccc(CNC(=O)C[C@H]2C[C@H](C(=O)N3CCOCC3)[C@@]3(CCC4CCCC4)c4[nH]c5ccc(Cl)cc5c4CCN3C2=O)cc1OC` the Potency was 13 µM (active).
For `CC(C)Cn1c(=O)c2ccccc2n2c(-c3cccc(Cl)c3)nnc12`, the Potency was “inactive”.
With `C=CCSc1nc2ccccc2[nH]1` the Potency was “inactive”.
With `CCC1(C)Cc2c(sc3nc4n(c(=O)c23)CCCS4)CO1` (stereo not given) the Potency was “inactive”.
In the case of `CN1CCN(c2ccc(NC(=O)c3cc(Cl)c4c(c3)OCCO4)cc2)CC1`, the Potency is reported as “inactive”.
For `COc1cc2c(C(=O)O)c(C)n(C)c2c2ccccc12`, the Potency was “inactive”.
With `CN(C)c1ccc(-n2cccc2/C=C2/SC(=Nc3ccc(F)cc3)NC2=O)cc1` the Potency was “inactive”.
With `Cc1ccc(NC(=O)CN2C(=O)CC(C)Sc3ccccc32)c(C)c1` (stereo not given) the Potency was “inactive”.
With `CCN1CCC2(CC1)N=C(c1ccc(F)cc1)C(=S)N2C(=O)c1ccc(C)cc1` the Potency was 16.4 µM (active).
For `O=C(Cn1cc(SCc2cccc(Cl)c2)c2ccccc21)N1CCCCC1`, the Potency was “inactive”.
In the case of `CC(=O)c1ccc(OCC(O)CN2CCN(S(=O)(=O)c3cccc(Br)c3)CC2)cc1` (stereo not given), the Potency is reported as “inactive”.
With `O=C(CC1SC(=Nc2ccccc2)N(Cc2ccccn2)C1=O)Nc1cccc(Cl)c1` (stereo not given) the Potency was 25.9 µM (active).
For `Cc1oc2c(F)c(F)c(F)c(F)c2c1S(=O)(=O)Nc1cccc(C(F)(F)F)c1`, the Potency was 8.2 µM (active).
For `CCOc1ccc(CNC(=O)C2CCN(c3nnc(-n4cccc4CNc4ccc(C)cc4)s3)CC2)cc1OC`, the Potency was “inactive”.
With `COc1ccc(N2CCN(S(=O)(=O)c3ccc4c(c3)CC(=O)N4)CC2)cc1` the Potency was “inactive”.
In the case of `COc1ccccc1CNC(=O)CCCCn1c(=O)c2ccccc2n(CC(=O)Nc2cc(Cl)ccc2C)c1=O`, the Potency is reported as “inactive”.
With `CNC(=O)c1cccc2nc3ccccc3nc12` the Potency was 5.8 µM (active).
In the case of `CCOC(=O)C1CCN(C(=O)CSc2c3c(nc4ccc(Cl)cc24)CCCC3)CC1`, the Potency is reported as “inactive”.
In the case of `Cc1cc(C(=O)Nc2c(C)nn(Cc3ccccc3)c2C)on1`, the Potency is reported as “inactive”.
With `CCOC(=O)C1CCN(C(=O)CN2C(=O)NC(C)(c3ccc4cc(OC)ccc4c3)C2=O)CC1` (stereo not given) the Potency was “inactive”.
For `CN1CCN(S(=O)(=O)c2cccc(C(=O)O)c2)CC1`, the Potency was “inactive”.
With `COc1ccc(NC(=O)COC(=O)CNC(=O)C2CCCCC2)cc1` the Potency was “inactive”.
In the case of `CN(C(=O)c1cccc(NC(=O)Cc2cccc(NC(=O)C3CCCN(C(=O)C4CC4)C3)c2)c1)C1CCC1` (stereo not given), the Potency is reported as “inactive”.
For `CN(C)CCNC(=O)Nc1cccc(Cl)c1Cl`, the Potency was “inactive”.
With `Cc1nnc(SCC(=O)N2CCN(c3ccccc3)CC2)n1-c1ccccc1` the Potency was “inactive”.
With `N/C(=N\OC(=O)Nc1ccc(Cl)c(Cl)c1)c1ncc(C(F)(F)F)cc1Cl` the Potency was “inactive”.
In the case of `Cc1sc(C2C(C#N)=C(N)N(c3cccc(Cl)c3)C3=C2C(=O)CCC3)cc1CN1CCOCC1` (stereo not given), the Potency is reported as “inactive”.
For `O=C(N/N=C/c1cccc([N+](=O)[O-])c1)c1ccncc1`, the Potency was “inactive”.
For `Cc1ccc(C(=O)CC2(O)C(=O)N(CCc3ccccc3)c3ccc(Br)cc32)cc1` (stereo not given), the Potency was “inactive”.
For `CN(C)c1nc(N)nc(Cn2nnc(-c3ccc(C(F)(F)F)cc3)n2)n1`, the Potency was “inactive”.
In the case of `O=C(Nc1cc(S(=O)(=O)N2CCCCC2)ccc1Cl)C1COc2ccccc2O1` (stereo not given), the Potency is reported as “inactive”.
With `COc1cc(/C=N/Nc2nc3ccccc3s2)ccc1O` the Potency was “inactive”.
For `Cc1cccc(N2C(=O)c3ccc(C(=O)Nc4cccc(C(=O)O)c4)cc3C2=O)c1`, the Potency was “inactive”.
With `Cc1ccc(NC(=O)c2ccc(Cl)nc2)cc1S(=O)(=O)N1CCOCC1` the Potency was “inactive”.
In the case of `COc1ccccc1NC(=O)C(=O)c1cc(C)n(-c2ccccc2F)c1C`, the Potency is reported as “inactive”.
With `O=C(NN=Cc1ccccc1O)NN=Cc1ccccc1O` the Potency was “inactive”.
For `Cc1cccc(NC(=O)c2cccc(S(=O)(=O)N3CCCC3)c2)n1`, the Potency was “inactive”.
With `O=C(NCCCN1CCOCC1)c1ccc(N2CCCC2)c([N+](=O)[O-])c1` the Potency was “inactive”.
In the case of `COc1ccc(NC(=O)C2CCCN(S(=O)(=O)c3cccc4cccnc34)C2)cc1OC` (stereo not given), the Potency is reported as “inactive”.
In the case of `CC1=C(c2ccc(C)c(C)c2)S(=O)(=O)NC1=NCc1ccccc1Cl`, the Potency is reported as 23.1 µM (active).
For `CSc1nc(-c2ccccc2)nc(C(Cl)Cl)n1`, the Potency was 23.1 µM (active).
In the case of `CCS(=O)(=O)c1nc(S(=O)(=O)c2ccc(C)cc2)c(NCc2ccc(Cl)cc2)s1`, the Potency is reported as “inactive”.
In the case of `O=C(c1cncc(Br)c1)N1CCN(c2ccc([N+](=O)[O-])cc2)CC1`, the Potency is reported as “inactive”.
With `O=c1c([N+](=O)[O-])cc(C(F)(F)F)cn1Cc1cccc(Cl)c1` the Potency was “inactive”.
For `CCOc1cccc(NC(=O)CSc2ncc(-c3ccc(Cl)cc3)[nH]2)c1`, the Potency was “inactive”.
With `COc1ccc(OC)c(NC(=O)CN2CCCN(Cc3cc(C)ccc3C)S2(=O)=O)c1` the Potency was “inactive”.
In the case of `COc1ccc(C(=O)NC2CC(C)(C)Cc3c2cnn3-c2ccccc2)c(OC)c1` (stereo not given), the Potency is reported as 18.4 µM (active).
In the case of `CCC1(C)Cc2c(sc3nc(SC)[nH]c(=O)c23)CO1` (stereo not given), the Potency is reported as “inactive”.
For `CCOC(=O)c1cnc(-n2nc(C)cc2C)nc1Nc1cccc(C(C)=O)c1`, the Potency was “inactive”.
In the case of `C=CC[C@H](CC(=O)OC(C)(C)C)C(=O)OC[C@H]1CCCN1C(=O)[C@H](CC=C)CC(=O)N(CCO)Cc1ccccc1`, the Potency is reported as “inactive”.
